Measurements as given in PubChem BioAssay (EPA / NIEHS).
Calls of active or inactive are those of the source. How the source made its calls: active means hit-call score of the fitted dose curve at least 0.9, where 1 is the maximum; inactive means score below 0.9.

Experiments:
[1] = APR_HepG2_P-H2AX_72hr: Apredica 72-hour HepG2 Assay for H2AX Phosphorylation (AID 2282916); conditions: imaging, actives raise or lower the signal;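 further: phospho-histone H2A.x immunostain intensity per cell marking DNA damage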
In short: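 Phospho-H2A.x imaging endpoint in HepG2 after 72 hr compound exposure (0.39–200 uM, duplicate wells). Activity derived by bidirectional curve fitting with DMSO as baseline.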

[2] = APR_HepG2_MitoMembPot_72hr: Apredica 72-hour HepG2 Assay for Mitochondrial Membrane Potential (AID 2282917); conditions: imaging, actives raise or lower the signal
In short: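 HepG2 cells dosed 72 hr with compound at 0.39–200 uM in duplicate, 0.5% v/v DMSO final. Mitochondria stained with 250 nM MitoTracker Red CMXRos for 30 min before formaldehyde fixation, imaged by high-content fluorescence; bidirectional fit versus DMSO.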

[3] = APR_HepG2_MitoticArrest_72hr: Apredica 72-hour HepG2 Assay for Mitotic Arrest (AID 2282918); conditions: high-content imaging, actives raise or lower the signal
In short: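 HepG2 cells were exposed for 72 hr to compound at 0.39–200 uM (10 concentrations, duplicate) in 0.5% v/v DMSO, fixed in 3.7% formaldehyde, immunostained for phospho-histone H3 with Hoechst 33342 and imaged by high-content fluorescence; bidirectional fits versus DMSO.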

[4] = APR_HepG2_MicrotubuleCSK_72hr: Apredica 72-hour HepG2 Assay for Microtubule CSK Stabilty (AID 2282919); conditions: HepG2 microtubule cytoskeleton, high-content imaging, actives raise or lower the signal
In short: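 HepG2, 72 hr cmpd exposure, 0.39–200 uM (10 pts, duplicate), 0.5% DMSO. 3.7% formaldehyde fix, 0.5% Triton perm, anti-alpha-tubulin/Cy5 plus Hoechst. HCS fluorescence intensity; bidirectional fit vs DMSO baseline; taxol as positive control.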

[5] = APR_HepG2_P-H2AX_24hr: Apredica 24-hour HepG2 Assay for H2AX Phosphorylation (AID 2282920); conditions: high-content imaging, actives raise or lower the signal
In short: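 HepG2 human liver cells were exposed for 24 hr to compounds at 0.39–200 uM in duplicate, with 0.5% v/v DMSO final. Fixed cells were immunostained for phospho-histone H2A.x plus Hoechst 33342, imaged by HCS fluorescence, and fitted bidirectionally against DMSO.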

[6] = APR_HepG2_StressKinase_72hr: Apredica 72-hour HepG2 Assay for Stress Kinase (AID 2282921); conditions: HepG2 stress kinase (phospho-c-Jun) imaging, actives raise or lower the signal
In short: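 Stress kinase signal reflects nuclear phospho-c-Jun staining in fixed, permeabilized cells exposed 72 h to compound at 0.39–200 uM; DMSO-normalized, fitted for increases or decreases.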

[7] = APR_HepG2_StressKinase_24hr: Apredica 24-hour HepG2 Assay for Stress Kinase (AID 2282922); conditions: HepG2 stress kinase (phospho-c-Jun) imaging, actives raise or lower the signal
In short: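 Read-out: phospho-c-Jun immunofluorescence (Cy3 secondary) quantified by high-content imaging at 20x, nuclei defined by Hoechst 33342. Human HepG2 liver cells dosed 24 hr, 0.39–200 uM, DMSO 0.5% v/v; gain or loss of signal fitted relative to DMSO.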

[8] = APR_HepG2_p53Act_72hr: Apredica 72-hour HepG2 Assay for p53 Activation (AID 2282923); conditions: high-content imaging, actives raise or lower the signal;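 further: average cellular p53 protein immunofluorescence intensity in HepG2 cells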
In short: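 Fixed-cell p53 staining (sheep primary, Cy5 secondary) measured by fluorescence imaging following 72 hr treatment at 0.39–200 uM in 0.5% DMSO; DMSO served as negative control and baseline.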

[9] = APR_HepG2_MitoMass_72hr: Apredica 72-hour HepG2 Assay for Mitochondrial Mass (AID 2282924); conditions: high-content imaging, actives raise or lower the signal;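 further: MitoTracker Red CMXRos stain intensity per cell imaged as mitochondrial mass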
In short: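 Read-out: MitoTracker Red fluorescence intensity from automated imaging (20x, six fields per well) in human HepG2 liver cells. Dosing ran 72 hr, 0.39–200 uM, 0.5% DMSO; bidirectional curve fitting versus DMSO baseline.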

[10] = APR_HepG2_NuclearSize_72hr: Apredica 72-hour HepG2 Assay for Nuclear Size (AID 2282925); conditions: high-content imaging, actives raise or lower the signal
In short: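 Read-out: nuclear diameter from Hoechst 33342 images (ArrayScan, 20x, six fields/well), via cell-cycle image analysis. HepG2 were dosed 0.39–200 uM for 72 hr in 0.5% DMSO. Bidirectional fit relative to DMSO.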

[11] = ATG_CRE_CIS: Attagene CIS-FACTORIAL HepG2 Assay for human cAMP Responsive Element (CRE) binding protein 3 (AID 2282926); conditions: HepG2 CRE cis-reporter, Attagene multiplexed mRNA; actives raise or lower the signal
In short: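 Capillary electrophoresis of 6-FAM-labelled, HpaI-digested PCR products quantified reporter transcripts. These came from HepG2 transiently transfected with cis-element reporters and exposed to test chemicals for 24 hours, with DMSO defining baseline activity.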

[12] = target: CCAAT/enhancer-binding protein beta (Homo sapiens) (UniProt P17676); assay: ATG_C_EBP_CIS: Attagene CIS-FACTORIAL HepG2 Assay for human CCAAT/Enhancer Binding Protein (C/EBP) beta (AID 2282927); conditions: HepG2 Attagene cis-factorial transcription factor reporter; actives raise or lower the signal
Sequence of CCAAT/enhancer-binding protein beta (Homo sapiens) (P17676 whole entry, looked up): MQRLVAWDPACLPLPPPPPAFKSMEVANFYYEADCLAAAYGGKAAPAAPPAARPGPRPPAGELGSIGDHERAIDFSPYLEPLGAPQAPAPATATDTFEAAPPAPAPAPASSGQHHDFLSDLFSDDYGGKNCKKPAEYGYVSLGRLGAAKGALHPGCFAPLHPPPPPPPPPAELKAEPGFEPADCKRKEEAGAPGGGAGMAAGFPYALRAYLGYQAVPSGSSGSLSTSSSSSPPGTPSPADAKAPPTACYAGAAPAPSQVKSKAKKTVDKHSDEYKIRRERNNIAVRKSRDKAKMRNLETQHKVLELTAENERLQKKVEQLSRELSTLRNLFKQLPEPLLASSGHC
In short: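 HepG2 transiently transfected with multiplexed reporter units under cis-regulatory promoters reporting endogenous C/EBPb activity. After 24 h exposure, reporter mRNA assayed by RT-PCR, fluorescent labelling, HpaI digestion and capillary electrophoresis; bidirectional fitting versus DMSO.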

[13] = ATG_CMV_CIS: Attagene CIS-FACTORIAL HepG2 Assay for human CMV (Internal Marker) (AID 2282928); conditions: HepG2 CMV promoter reporter, transcription factor profiling; actives raise or lower the signal;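 further: endpoint acts as a background internal control marker rather than a target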
In short: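 Fluorescence intensity of RT-PCR-derived reporter fragments, resolved by capillary electrophoresis, gives the signal. HepG2 liver cells bearing transfected cis-element reporters were treated 24 h; activity in either direction was fit relative to DMSO-treated controls.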

[14] = target: Aryl hydrocarbon receptor (Homo sapiens) (UniProt P35869); assay: ATG_Ahr_CIS: Attagene CIS-FACTORIAL HepG2 Assay for human Aryl Hydrocarbon Receptor (Ahr) (AID 2282930); conditions: HepG2 AhR cis-factorial reporter transcription; actives raise or lower the signal
Sequence of Aryl hydrocarbon receptor (Homo sapiens) (P35869 whole entry, looked up): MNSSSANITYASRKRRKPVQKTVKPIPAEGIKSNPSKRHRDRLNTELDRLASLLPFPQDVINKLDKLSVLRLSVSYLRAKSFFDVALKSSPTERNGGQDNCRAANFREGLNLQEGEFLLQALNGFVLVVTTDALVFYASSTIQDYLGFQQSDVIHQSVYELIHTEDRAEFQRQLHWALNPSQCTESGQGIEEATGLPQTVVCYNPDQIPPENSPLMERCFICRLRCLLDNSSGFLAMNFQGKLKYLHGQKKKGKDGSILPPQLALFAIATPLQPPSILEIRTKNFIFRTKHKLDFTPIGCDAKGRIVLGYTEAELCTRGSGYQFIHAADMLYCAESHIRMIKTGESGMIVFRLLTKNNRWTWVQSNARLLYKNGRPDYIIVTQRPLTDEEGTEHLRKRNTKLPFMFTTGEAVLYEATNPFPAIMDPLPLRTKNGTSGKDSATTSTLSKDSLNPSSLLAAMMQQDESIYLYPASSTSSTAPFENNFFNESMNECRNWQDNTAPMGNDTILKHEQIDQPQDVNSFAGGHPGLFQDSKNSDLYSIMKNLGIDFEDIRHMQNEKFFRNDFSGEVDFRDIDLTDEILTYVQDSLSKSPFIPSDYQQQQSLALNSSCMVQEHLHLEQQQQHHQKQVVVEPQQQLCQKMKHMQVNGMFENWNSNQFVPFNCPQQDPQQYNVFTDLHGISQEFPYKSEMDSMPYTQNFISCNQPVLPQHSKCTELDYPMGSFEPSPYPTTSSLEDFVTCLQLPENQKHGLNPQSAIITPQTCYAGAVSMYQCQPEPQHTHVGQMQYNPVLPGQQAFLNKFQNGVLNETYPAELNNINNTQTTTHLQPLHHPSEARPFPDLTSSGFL
In short: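 HepG2 cells transiently transfected with cis-element-driven multiplexed reporter units; endogenous AhR activity read as reporter mRNA 24 h after dosing, via RT-PCR, 6-FAM labelling, HpaI digestion and capillary electrophoresis. Bidirectional fit relative to DMSO.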

[15] = ATG_AP_1_CIS: Attagene CIS-FACTORIAL HepG2 Assay for human Activator Protein 1 (AP-1) (AID 2282931); conditions: HepG2 Attagene cis-factorial AP-1 reporter mRNA; actives raise or lower the signal
In short: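 HepG2 cells transiently transfected with cis-element-driven multiplex reporter units; 24 h compound exposure. Reporter mRNA quantified by RT-PCR, FAM-labelled fragments resolved by capillary electrophoresis; bidirectional fit versus DMSO baseline.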

[16] = ATG_AP_2_CIS: Attagene CIS-FACTORIAL HepG2 Assay for human Activator Protein 2 (AP-2) (AID 2282932); conditions: HepG2 AP-2 cis-reporter, Attagene transcription factor profiling; actives raise or lower the signal
In short: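 Read-out: fluorescent reporter mRNA via RT-PCR and capillary electrophoresis, 24 h post-dose in transiently transfected HepG2. Endogenous factors drive cis-promoter reporters; gain or loss of signal fitted bidirectionally against DMSO.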

[17] = ATG_BRE_CIS: Attagene CIS-FACTORIAL HepG2 Assay for human Bone Morphogenetic Protein (BMP) Response Element (BRE) (AID 2282933); conditions: HepG2 BMP response element reporter, Attagene transcription factor profiling; actives raise or lower the signal
In short: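 Multiplexed cis-reporter assay, HepG2, 24 h exposure. mRNA from reporter units quantified via RT-PCR/CE; DMSO baseline; bidirectional curve fit.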

[18] = target: Retinoic acid receptor alpha (Homo sapiens) (UniProt P10276); assay: ATG_DR5_RAR_CIS: Attagene CIS-FACTORIAL HepG2 Assay for human Retinoic Acid Receptor Alpha (RARE), DR5 submotif (AID 2282934); conditions: HepG2 Attagene cis-factorial RARE DR5 reporter, mRNA; actives raise or lower the signal
Sequence of Retinoic acid receptor alpha (Homo sapiens) (P10276 whole entry, looked up): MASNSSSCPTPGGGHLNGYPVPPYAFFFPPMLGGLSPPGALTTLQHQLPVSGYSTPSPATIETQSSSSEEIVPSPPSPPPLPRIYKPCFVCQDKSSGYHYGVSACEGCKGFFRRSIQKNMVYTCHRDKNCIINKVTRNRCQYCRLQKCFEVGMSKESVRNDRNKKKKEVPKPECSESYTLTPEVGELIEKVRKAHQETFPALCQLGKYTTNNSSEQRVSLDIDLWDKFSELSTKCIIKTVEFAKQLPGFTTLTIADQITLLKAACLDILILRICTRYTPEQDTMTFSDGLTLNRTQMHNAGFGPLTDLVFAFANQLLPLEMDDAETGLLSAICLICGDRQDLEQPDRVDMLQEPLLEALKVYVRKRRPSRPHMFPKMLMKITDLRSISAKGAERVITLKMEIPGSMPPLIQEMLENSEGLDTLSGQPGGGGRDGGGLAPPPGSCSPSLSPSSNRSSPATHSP
In short: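 HepG2 cells transiently transfected with multiplexed reporter units; DR5 cis-element drives reporter through endogenous transcription factors. After 24 h dosing, reporter mRNA quantified by RT-PCR, fluorescent labeling, HpaI digestion and capillary electrophoresis; bidirectional fitting versus DMSO.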

[19] = target: Transcription factor E2F1 (Homo sapiens) (UniProt Q01094); assay: ATG_E2F_CIS: Attagene CIS-FACTORIAL HepG2 Assay for human E2F Transcription Factor 1 (AID 2282935); conditions: HepG2 Attagene cis-reporter, E2F reporter RNA transcripts; actives raise or lower the signal
Sequence of Transcription factor E2F1 (Homo sapiens) (Q01094 whole entry, looked up): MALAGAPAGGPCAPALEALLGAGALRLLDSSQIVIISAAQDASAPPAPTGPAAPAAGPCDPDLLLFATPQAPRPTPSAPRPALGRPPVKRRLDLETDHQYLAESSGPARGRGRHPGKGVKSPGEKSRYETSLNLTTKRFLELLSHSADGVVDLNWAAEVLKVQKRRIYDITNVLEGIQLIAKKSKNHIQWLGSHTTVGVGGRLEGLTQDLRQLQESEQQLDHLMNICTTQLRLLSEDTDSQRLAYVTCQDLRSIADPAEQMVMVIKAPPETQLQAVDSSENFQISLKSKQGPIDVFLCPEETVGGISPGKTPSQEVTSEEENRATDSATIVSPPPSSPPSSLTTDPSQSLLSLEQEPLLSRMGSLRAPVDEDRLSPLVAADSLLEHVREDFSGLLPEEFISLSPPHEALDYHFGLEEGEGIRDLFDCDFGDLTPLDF
In short: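 Transient MRTU transfection of HepG2; 24 h compound exposure; RNA → oligo(dT) RT → PCR → FAM label → HpaI cut → CE fluorescence. Gain/loss of signal fit against DMSO.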

[20] = ATG_DR4_LXR_CIS: Attagene CIS-FACTORIAL HepG2 Assay for human Liver X Receptor (LXR), DR4 submotif (AID 2282929); conditions: HepG2 Attagene DR4 cis-reporter, mRNA transcription; actives raise or lower the signal
In short: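 HepG2 cells transiently transfected with cis-promoter-driven multiplexed reporter units (DR4 element) were dosed for 24 h. Reporter mRNA was quantified by RT-PCR, fluorescent primer extension, HpaI digestion and capillary electrophoresis; bidirectional fitting versus DMSO baseline.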

Measured: AC50

O=C=NCCCCCCN=C=O
inactive: [1] | [2] | [3] | [4] | [5] | [6] | [7] | [8] | [9] | [10] | [11] | [12] | [13] | [14] | [15] | [16] | [17] | [18] | [19]

CCCCCCCCN(C)CCCCCCCC
inactive: [1] | [3] | [4] | [5] | [6] | [7] | [9] | [10] | [11] | [12] | [13] | [14] | [15] | [16] | [17] | [18] | [19]

COc1ccc2cc(S(=O)(=O)N[C@H](CC(=O)N[C@H](Cc3ccc(CN4[C@H](C)CCC[C@@H]4C)cc3)C(=O)N(C)C(C)C)c3ccc4c(c3)OCO4)ccc2c1
active: [1] 13.7 µM | [3] 11.1 µM | [5] 21.8 µM | [6] 13.6 µM | [8] 10.7 µM | [9] 45 µM | [11] 15.4 µM | [14] 14.7 µM | [15] 11 µM | [17] 11 µM | [19] 11 µM
inactive: [2] | [4] | [7] | [10] | [12] | [13] | [20] | [16] | [18]
